From PubChem BioAssay AID1508600 (Functional Genomics Laboratory (NCATS/FGL), 2020)
Among all 53,000 sequences or so, about 3,700 (7%) were called active. The sample as a whole holds a higher share of actives than the screen did. Unmarked numbers belong to inactive results.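 Rule for the calls: active = gene knockdowns whose robust z-score for IL-1 alpha signal is at least 2 or at most -2, so actives lie on both sides; inactive = the rest.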

Assay: Components of the Cytosolic LPS Sensing Pathway: Gene Identification via Genome-wide siRNA Screen;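 note: robust z of the log signal after scaling to non-targeting control siRNA wells of the plate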
Conditions: RAW264.7 macrophages, IL-1a HTRF, actives lie on both sides, screened at 100 nM (by protocol), cells primed 5 h with Pam3CSK4 first
Outline: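 Using IL-1a HTRF as read-out, the screen measured release from RAW264.7 cells after 48h siRNA knockdown (100 nM), 5 h Pam3CSK4 priming and 24 h cytosolic LipidA. Values were expressed relative to negative-control wells as robust z-scores.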
For GCCCAGAUCAAUUUGAGCGTT against Grhl2, the z-score was -0.674. Work on GCCACUCACCUAGCAAAGATT against Fbrsl1 yielded a z-score of -1.36. In the case of CCGCAUGUUUGGAAAGGAUTT against Cabp4, the z-score is reported as -0.484. Sequence CCAAAUGACAGCUAUGGCCTT against Gtf2ird2 has a z-score of -0.312. In the case of GGCAUUCAGAGCUGAUUCATT against Mia3, the z-score is reported as 0.93. In the case of GGGAAAUGGAAAGCAUUCUTT against Olfr374, the z-score is reported as 1.41. GGAUAAAAUUGAGUCUAUGTT against Was gave a z-score of 1.81. In the case of “GGAACUCCUGGAGCAGAACTT against Tbc1d10b”, the z-score is reported as -2.52 (active). Sequence GGCCAAAGUCGAAUCAUAUTT against Prmt2 has a z-score of -0.252. With CGAAUACUACGCCAAGAUUTT against Abca2 the z-score was -0.867. For GGUGAAAAGAUGCAGGUGATT against Atp1a3, the z-score was -1.1. For GACCUUCCAGGUCAAGUUGTT against Plcg1, the z-score was 2.56 (active). For “GAGAGCGGAGAGAUCAAAGTT against Iltifb”, the z-score was 0.108. In the case of GGAAGAAGGAAGGUUCAGATT against Strm, the z-score is reported as -0.581. Work on GCCCUUUGACAAUUUGUUUTT against Stra6l yielded a z-score of -0.661. Work on GGACAACGUAGCCUUCGUUTT against Ncln yielded a z-score of -0.562. With GGAAUAAUCAAGCUAGGGATT against Satb2 the z-score was -2.2 (active). GGGUGAAAAAGGAAUAAAGTT against Col7a1 gave a z-score of 0.344. In the case of UAUGACUCCACUCUUCUCUTT against Olfr1158, the z-score is reported as -2 (active). For CCAUAAAAACCAGAGAAAUTT against Plekhf2, the z-score was -0.778. AAAAGCUUCACCUAACUAUTT against Ascc1 showed a z-score of 1.73. In the case of CGGGCUACCAUUAUGGUGATT against Atp6ap2, the z-score is reported as 0.382. For GGAAUUCGAUGCAUUUGUATT against Il18rap, the z-score was -0.34. For GGCUCUCAAUGAUCAUCAUTT against Aldob, the z-score was -0.423. CGAUUCAAGGUAACAUAGATT against Esrrg gave a z-score of 1.66. Work on GGACACAGGGUCUCUUACATT against Msrb2 yielded a z-score of -1.25. For GGAAGCACUUCUGCUUUCUTT against Azin2, the z-score was -0.0234. GCAGUGGGAAUCGAUAAAGTT against Fgfr2 showed a z-score of -0.876. With CGGAGUGUACCAUCUACACTT against Agpat4 the z-score was 0.193. In the case of GAAGAUGCCACGCUAAAAATT against Adam34, the z-score is reported as 2.73 (active). Work on GGUGUUAGCUUCUCAAAAUTT against Cltrn yielded a z-score of 0.497. Sequence GGUGAAACUAAAAAUGGUCTT against Egfl6 has a z-score of -1.07. GGUUUAAGCUUUUUGUGGATT against D130079A08Rik gave a z-score of 0.0133. In the case of “GCUUGAUUAGGUAGGAAUATT against Stk32a”, the z-score is reported as -0.388. Work on GGCAUCUGAGUGAUAUAAATT against Dcps yielded a z-score of 0.109. GGCAGAAGAACUUUUCCAGTT against Capsl showed a z-score of 0.874. GGAAGUCAUUUUUUCCAAGTT against Msantd4 showed a z-score of 1.12. Sequence GAUAACAAGCAUCUCAUGUTT against Krtap6-5 has a z-score of -0.411. CCCGGAGUGGUCAGAAGUATT against Mapkapk2 showed a z-score of -0.376. Work on GGGCAUGCUGCUUAUUGUGTT against Slc5a4b yielded a z-score of -0.8. Work on GGAAAUCGAGCAAAAGACATT against Cep104 yielded a z-score of 1.5. For GGUACGAGUGAUCGUACUUTT against 5330438I03Rik, the z-score was 0.54. With GGAACAAGUACAUACUUAUTT against Frs2 the z-score was 2.09 (active). In the case of GGAUCAUAUAUGAAGCACATT against Mybl1, the z-score is reported as -2.16 (active). With GGAGUCUUGGCCCUUUAAUTT against Zcchc12 the z-score was -1.09. In the case of CCUUUUUUAUAUCCACUCATT against Bahcc1, the z-score is reported as 1.22. GGAGCCUCUAGGAAACAAATT against Slc28a3 gave a z-score of 0.309. In the case of CCUUACCAGGAAACAUAUUTT against Dennd10, the z-score is reported as -1.33. Sequence “CGUAUAUCGAUGAAGAUGATT against BC016579” has a z-score of -1.12. Work on GGUGCUGGCAACCUUUUGUTT against Masp1 yielded a z-score of 0.16. In the case of GCUCUGUCUUAAGAGACUATT against Smo, the z-score is reported as 2.39 (active). With GGACUUUGAAGAACUAAGUTT against Tfrc the z-score was 1.01. For GGUGUGUUAAGGUUUUUAATT against Marchf1, the z-score was 3.68 (active). For GGAGAUCCGAGUGAGGAAUTT against Eif3b, the z-score was 2.91 (active). For GUGUUUUACCAUUGGACAUTT against Klra20, the z-score was 1.58. In the case of GGCUACUGGAGCAAGUUUATT against Apoc3, the z-score is reported as 2.48 (active). For GGAUGUGAAUGAGUGUGAGTT against Fbln7, the z-score was 0.368. Work on GCUAGGAGAACCUACAUACTT against Adcy4 yielded a z-score of -0.368. GGUAUCCAGAUGAAAGAUGTT against Nlrp10 showed a z-score of -1.13. In the case of CCACUUUCAGAAACAUUACTT against A2ml1, the z-score is reported as -1.01. In the case of CCAUGAGUUCAGAUGAUGATT against Ints10, the z-score is reported as -1.11. Sequence GGUAUGAUGAUUGUUAGAUTT against Phf20 has a z-score of 0.141. CCCAAAUCCUACGAAGCCUTT against Tanc1 gave a z-score of -1.9. In the case of GGAGAAAUCCCUUCACGGUTT against Mas1, the z-score is reported as 0.449. GGGCUACUUCCUGACUAAATT against Ube2s gave a z-score of -0.505. For GCUAUGAAAGAGGGAAGCUTT against Cyp2c54, the z-score was 0.164. CCUUCAACUAUGGCAAAUATT against Cacul1 showed a z-score of -0.241. Work on GGUGUCUACUCUGAGUUGCTT against Pan2 yielded a z-score of 1.94. In the case of CAGUUUUUGGUCUCUAUCUTT against Olfr113, the z-score is reported as 2.27 (active). With GCGACAAAGCUCGUUAUGATT against Hmgb2 the z-score was -2.3 (active). For GCCAAGGUGGAAUUUUUGGTT against Gpx8, the z-score was 0.139. With GGUACAAUGAAAGUCUCACTT against Cnot6 the z-score was -0.0743. Work on GGCUUCUGGUACAUUAUUGTT against Lcn10 yielded a z-score of -1.23. Sequence CCGAGAACUACCUGUGUAATT against Unc119b has a z-score of 0.266. For GGCCUGGGAAGUGAACAAATT against Faah, the z-score was -0.721. Work on GGCAAGAAAAACACUUUAUTT against Parp3 yielded a z-score of 1.85. For GCUCUGAAAUGUCUCUCCATT against H2-D1, the z-score was -0.613. For GGGCCAAUAAAGAGGACAGTT against Aanat, the z-score was 2.38 (active). For GCACAAUAAAGCUUGUUGCTT against Trmt2a, the z-score was -2.26 (active). GGUCACAAUGGUUUAAGGATT against Tacr1 showed a z-score of -0.943. GGUUGUUGGAAAAAUAGAUTT against Tmem175 gave a z-score of -0.0383. In the case of CCAACAAUUCUGCCAAGACTT against Arrb2, the z-score is reported as -2.57 (active). For CCCUAUCCUGUUCAUCUCUTT against Gpr50, the z-score was 2.83 (active). Work on GCUGUGGAACUUAUGUUUUTT against Faxc yielded a z-score of -0.518. CCUGAAAUGCUAAGACUACTT against Gm5142 showed a z-score of 1.15. GGAGAUCCAGUUUUUUAACTT against Ndst1 gave a z-score of 0.566. For GGCGACAAGCAACUUAUAATT against Mgat4c, the z-score was 3.25 (active). In the case of GGUUUUUGUUAAGGUCAAUTT against Abca16, the z-score is reported as 0.209. With GGAGUUCAUUGAUCAUUCUTT against Ndufb5 the z-score was 2.21 (active). With GCCGUUUGGUUUCGAACUUTT against Mboat2 the z-score was 1.17. GGCCUACAUUUUAAUUCAGTT against Tmem132c gave a z-score of -0.167. With GGAAAAAGGAGGGUUUAGCTT against Tm4sf5 the z-score was 0.418. For GCCUACAUAACCUUAAUAUTT against Slc4a10, the z-score was 2.2 (active). For GGUAUGAUGAACAGUCCAGTT against Ep300, the z-score was -2.35 (active). In the case of GCGAAGAGUCAAAUCCAUCTT against Dock8, the z-score is reported as -1.93. Work on GCCACACGACAUGUGAUUCTT against C2cd4c yielded a z-score of -0.0403. For GGAGCAUGUAGAGGUUUACTT against Txnrd2, the z-score was 2.44 (active). GCAAGGAGUUUAUGUGAGUTT against Olfr170 showed a z-score of 0.297. Work on CCCUGAGAUAGGCAAUGUGTT against Tceanc2 yielded a z-score of -1.57. Work on GGUACAGAAUAUGUCACAGTT against Olfm3 yielded a z-score of 0.627. GGUCACCUCAAUAAACUCUTT against Myl7 showed a z-score of 0.228. With GGAAAUAGAAGACCAGUUUTT against Srsf3 the z-score was -1.43. Sequence GGCUGGAGAAAAUGAUGAATT against Rwdd1 has a z-score of -0.267. Work on GGGUAUGAUGUGAUUGCUCTT against Eif4a2 yielded a z-score of 0.0435. For CCUGAAAGAUAACAAGUGGTT against Rnls, the z-score was 0.0112. CCUCGAAUGCAGACGUACGTT against Sdhb showed a z-score of 1.67. In the case of GGGCUCACAUUGUACACACTT against Nckap5, the z-score is reported as 0.525.
